# Laboratory results taken from article PMC7862700, “An all-to-all approach to the identification of sequence-specific readers for epigenetic DNA modifications on cytosine”.
# Experiments:
# Test in all cases: DAPPL (digital affinity profiling via proximity ligation, sequencing); 10 mM Tris-HCl pH 7.5, 50 mM NaCl, 1 mM DTT, 4% glycerol, room temperature, 30 min; GST-TFs on glutathione beads, 16-mer random dsDNA library, 0.1% formaldehyde crosslink after washing; high values mean tight binding
# Conditions in all cases: protein: recombinant; tags: N-terminal GST; dsDNA, one strand shown
# FLI1 = target: T1, FLI1 (Homo sapiens, UniProt Q01543 1-452)
# T1 sequence: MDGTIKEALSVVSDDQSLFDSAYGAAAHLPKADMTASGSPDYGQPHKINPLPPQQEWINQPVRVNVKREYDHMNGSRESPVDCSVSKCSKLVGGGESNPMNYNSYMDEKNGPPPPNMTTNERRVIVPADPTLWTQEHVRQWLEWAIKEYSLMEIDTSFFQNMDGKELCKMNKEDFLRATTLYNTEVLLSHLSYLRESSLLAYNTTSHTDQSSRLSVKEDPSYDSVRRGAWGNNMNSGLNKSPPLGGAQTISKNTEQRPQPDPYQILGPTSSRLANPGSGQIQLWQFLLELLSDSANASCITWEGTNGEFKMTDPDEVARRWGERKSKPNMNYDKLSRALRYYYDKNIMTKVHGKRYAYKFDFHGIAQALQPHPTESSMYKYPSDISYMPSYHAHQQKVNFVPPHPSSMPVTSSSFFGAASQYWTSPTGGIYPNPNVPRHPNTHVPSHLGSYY
# How it was run: (§1)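 Pools of DNA-barcoded human transcription factors, expressed in yeast as GST fusions on glutathione beads and combined with a tag-only sample, were incubated with 200 nmole of a 16-mer random double-stranded DNA library. Incubation took 30 min at room temperature in Tris/NaCl/DTT/glycerol buffer and was followed by washing, 0.1% formaldehyde crosslinking, proximity ligation (BsaI/T4 ligase, 1 h, 37 °C), PCR amplification and sequencing on an Illumina NextSeq500. Binding signal is the ratio of a hexamer's read frequency for a factor to its frequency for the tag-only sample.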
# ELK1 = target: T2, ELK1 (Homo sapiens, UniProt P19419 1-428)
# T2 sequence: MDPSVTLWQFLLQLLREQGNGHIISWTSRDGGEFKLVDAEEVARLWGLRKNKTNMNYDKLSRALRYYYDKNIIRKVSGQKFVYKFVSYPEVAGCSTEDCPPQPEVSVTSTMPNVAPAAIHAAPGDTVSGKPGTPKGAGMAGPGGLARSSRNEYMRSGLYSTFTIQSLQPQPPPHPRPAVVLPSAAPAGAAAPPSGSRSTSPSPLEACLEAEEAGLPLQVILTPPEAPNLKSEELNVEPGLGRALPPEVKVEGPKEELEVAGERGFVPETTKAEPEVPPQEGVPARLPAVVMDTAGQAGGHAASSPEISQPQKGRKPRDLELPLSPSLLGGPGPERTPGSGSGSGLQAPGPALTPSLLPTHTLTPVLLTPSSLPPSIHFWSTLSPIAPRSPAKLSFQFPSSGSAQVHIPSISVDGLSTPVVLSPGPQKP
# How it was run: as §1
# GABPA = target: T3, GABPA (Homo sapiens, UniProt Q06546 1-454)
# T3 sequence: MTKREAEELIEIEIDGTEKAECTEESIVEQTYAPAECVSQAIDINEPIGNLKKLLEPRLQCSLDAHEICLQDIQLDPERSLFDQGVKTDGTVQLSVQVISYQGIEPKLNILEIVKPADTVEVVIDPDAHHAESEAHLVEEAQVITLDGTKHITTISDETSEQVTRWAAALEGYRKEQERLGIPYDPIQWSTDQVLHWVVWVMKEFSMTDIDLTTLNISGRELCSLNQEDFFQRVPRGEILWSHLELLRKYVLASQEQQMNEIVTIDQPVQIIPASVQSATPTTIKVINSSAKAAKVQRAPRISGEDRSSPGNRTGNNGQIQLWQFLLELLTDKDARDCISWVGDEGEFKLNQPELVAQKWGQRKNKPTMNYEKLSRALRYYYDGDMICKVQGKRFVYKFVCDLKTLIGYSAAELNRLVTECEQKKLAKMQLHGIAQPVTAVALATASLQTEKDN
# How it was run: as §1
# ERG = target: T4, ERG (Homo sapiens, UniProt P11308 1-479)
# T4 sequence: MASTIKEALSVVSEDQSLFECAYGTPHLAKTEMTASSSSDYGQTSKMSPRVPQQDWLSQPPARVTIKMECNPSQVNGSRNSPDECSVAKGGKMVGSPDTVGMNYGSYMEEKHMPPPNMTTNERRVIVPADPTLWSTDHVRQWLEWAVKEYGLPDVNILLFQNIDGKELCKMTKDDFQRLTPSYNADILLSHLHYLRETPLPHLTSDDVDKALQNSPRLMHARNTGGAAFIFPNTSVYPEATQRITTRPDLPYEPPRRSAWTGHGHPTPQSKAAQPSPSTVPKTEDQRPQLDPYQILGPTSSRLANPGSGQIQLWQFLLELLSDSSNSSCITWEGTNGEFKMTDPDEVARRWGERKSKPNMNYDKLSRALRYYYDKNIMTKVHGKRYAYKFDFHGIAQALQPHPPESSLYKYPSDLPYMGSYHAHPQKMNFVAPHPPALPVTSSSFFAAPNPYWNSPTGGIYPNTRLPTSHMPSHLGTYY
# How it was run: as §1
# ELF1 = ELF1 (Homo sapiens, UniProt P32519 1-619)
# Chain of ELF1 (P32519 whole entry): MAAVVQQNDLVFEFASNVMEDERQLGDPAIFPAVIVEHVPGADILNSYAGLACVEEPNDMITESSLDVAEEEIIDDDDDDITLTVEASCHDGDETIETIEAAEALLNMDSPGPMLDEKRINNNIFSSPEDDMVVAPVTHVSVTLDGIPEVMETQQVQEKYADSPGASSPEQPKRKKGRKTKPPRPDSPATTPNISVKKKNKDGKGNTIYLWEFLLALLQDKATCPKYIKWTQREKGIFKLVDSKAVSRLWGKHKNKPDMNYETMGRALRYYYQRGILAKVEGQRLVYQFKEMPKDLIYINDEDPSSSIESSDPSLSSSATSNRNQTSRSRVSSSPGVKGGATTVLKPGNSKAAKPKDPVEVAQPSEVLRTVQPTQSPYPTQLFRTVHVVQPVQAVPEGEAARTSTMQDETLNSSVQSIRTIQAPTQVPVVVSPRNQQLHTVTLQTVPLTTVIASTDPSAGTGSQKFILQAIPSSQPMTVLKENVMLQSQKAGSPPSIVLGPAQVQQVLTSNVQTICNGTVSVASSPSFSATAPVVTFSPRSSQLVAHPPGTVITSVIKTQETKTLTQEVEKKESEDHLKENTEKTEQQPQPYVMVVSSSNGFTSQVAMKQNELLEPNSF
# How it was run: as §1
# EHF = target: T5, EHF (Homo sapiens, UniProt Q9NZC4 1-300)
# T5 sequence: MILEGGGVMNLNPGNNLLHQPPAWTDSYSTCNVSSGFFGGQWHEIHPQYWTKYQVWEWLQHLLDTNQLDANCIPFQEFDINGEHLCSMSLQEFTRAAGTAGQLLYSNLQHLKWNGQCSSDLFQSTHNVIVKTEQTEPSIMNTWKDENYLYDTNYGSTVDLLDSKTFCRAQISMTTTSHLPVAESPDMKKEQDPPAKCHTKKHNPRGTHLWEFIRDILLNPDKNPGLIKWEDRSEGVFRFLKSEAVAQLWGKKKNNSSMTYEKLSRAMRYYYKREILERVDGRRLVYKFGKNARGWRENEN
# How it was run: as §1
# SPIB = SPIB (Homo sapiens, UniProt Q01892 1-262)
# Chain of SPIB (Q01892 whole entry): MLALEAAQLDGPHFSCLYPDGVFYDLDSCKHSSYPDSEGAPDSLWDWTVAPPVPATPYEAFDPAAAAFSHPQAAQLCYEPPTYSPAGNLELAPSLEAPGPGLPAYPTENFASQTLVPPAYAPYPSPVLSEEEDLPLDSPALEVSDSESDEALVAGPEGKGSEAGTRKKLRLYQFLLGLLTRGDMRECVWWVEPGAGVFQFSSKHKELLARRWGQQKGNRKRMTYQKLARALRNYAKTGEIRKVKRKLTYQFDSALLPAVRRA
# How it was run: as §1
# ELK3 = target: T6, ELK3 (Homo sapiens, UniProt P41970 1-407)
# T6 sequence: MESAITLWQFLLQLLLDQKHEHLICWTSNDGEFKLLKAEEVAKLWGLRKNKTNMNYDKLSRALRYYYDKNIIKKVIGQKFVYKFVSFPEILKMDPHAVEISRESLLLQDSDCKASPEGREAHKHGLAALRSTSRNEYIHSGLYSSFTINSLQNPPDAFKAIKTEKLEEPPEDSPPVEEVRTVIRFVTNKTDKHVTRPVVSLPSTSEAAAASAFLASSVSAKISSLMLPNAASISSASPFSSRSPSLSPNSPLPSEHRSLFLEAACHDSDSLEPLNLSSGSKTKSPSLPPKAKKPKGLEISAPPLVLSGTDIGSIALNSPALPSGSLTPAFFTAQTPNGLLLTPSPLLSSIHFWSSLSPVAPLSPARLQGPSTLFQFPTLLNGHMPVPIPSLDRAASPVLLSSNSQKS
# How it was run: as §1
# FEV = target: T7, FEV (Homo sapiens, UniProt Q99581 1-238)
# T7 sequence: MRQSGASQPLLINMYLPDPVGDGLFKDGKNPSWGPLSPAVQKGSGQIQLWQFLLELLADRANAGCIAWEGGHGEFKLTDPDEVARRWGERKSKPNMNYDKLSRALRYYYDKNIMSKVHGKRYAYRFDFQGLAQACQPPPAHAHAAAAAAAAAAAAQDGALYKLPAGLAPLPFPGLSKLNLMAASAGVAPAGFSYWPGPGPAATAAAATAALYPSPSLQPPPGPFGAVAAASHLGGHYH
# How it was run: as §1
sequence,measurement,setting,value
TATCAG,binding signal,FLI1,"1.15 fold enrichment (6-mer frequency, TF over GST control)"
same,binding signal,ELK1,"1.21 fold enrichment (6-mer frequency, TF over GST control)"
same,binding signal,GABPA,"1.14 fold enrichment (6-mer frequency, TF over GST control)"
same,binding signal,ERG,"1.09 fold enrichment (6-mer frequency, TF over GST control)"
same,binding signal,ELF1,"1.15 fold enrichment (6-mer frequency, TF over GST control)"
same,binding signal,EHF,"1.13 fold enrichment (6-mer frequency, TF over GST control)"
same,binding signal,SPIB,"1.2 fold enrichment (6-mer frequency, TF over GST control)"
same,binding signal,ELK3,"1.15 fold enrichment (6-mer frequency, TF over GST control)"
same,binding signal,FEV,"1.07 fold enrichment (6-mer frequency, TF over GST control)"
